Screening results deposited in PubChem BioAssay by National Center for Advancing Translational Sciences (NCATS).
An excerpt weighted towards active compounds, which were near 3.6% of everything screened.
TSHR agonist – TSH receptor (human) agonism; HEK293-CNG-TSHR cells (CNG channel as cAMP sensor), membrane potential dye, cAMP; Potency, µM (doses to about 57.1 µM), inactives show top-dose activation, actives largely listed as activators; hit rate 0.48% among 73,000; AID 926; active means well fitted activation curve with a large enough effect in the main read-out, with a control signal flat, not every such curve was filed as active; inconclusive means small, poorly fitted or top-dose-only effect, or a change in a side signal; inactive means no such curve, though single readings can be large or run the other way; % of control where 0% means no effect;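 further: the control signal comes from parental cells without the receptor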
Target sequence (P16473 whole entry, looked up): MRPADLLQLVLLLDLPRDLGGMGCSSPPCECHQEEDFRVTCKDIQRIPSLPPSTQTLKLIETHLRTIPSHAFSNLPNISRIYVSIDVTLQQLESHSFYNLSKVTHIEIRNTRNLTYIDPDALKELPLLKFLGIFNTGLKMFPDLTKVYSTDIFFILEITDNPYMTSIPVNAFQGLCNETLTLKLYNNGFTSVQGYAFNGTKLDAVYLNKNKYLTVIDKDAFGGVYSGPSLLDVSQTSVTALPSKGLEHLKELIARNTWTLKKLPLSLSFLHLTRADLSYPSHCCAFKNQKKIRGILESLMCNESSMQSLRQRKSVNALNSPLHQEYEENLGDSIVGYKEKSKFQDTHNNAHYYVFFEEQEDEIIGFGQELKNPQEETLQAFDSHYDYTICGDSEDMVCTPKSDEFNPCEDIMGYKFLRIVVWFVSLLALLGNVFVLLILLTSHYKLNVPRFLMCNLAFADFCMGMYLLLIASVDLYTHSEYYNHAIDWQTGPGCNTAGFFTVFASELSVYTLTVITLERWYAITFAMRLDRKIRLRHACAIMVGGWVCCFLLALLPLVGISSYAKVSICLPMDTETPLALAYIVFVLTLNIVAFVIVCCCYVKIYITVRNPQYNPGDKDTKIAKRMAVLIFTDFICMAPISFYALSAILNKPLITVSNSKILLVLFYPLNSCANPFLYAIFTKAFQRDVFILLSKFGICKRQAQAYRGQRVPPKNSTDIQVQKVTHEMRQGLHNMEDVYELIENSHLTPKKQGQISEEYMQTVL
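HEK 293 cells stably expressing TSHR and a modified CNG channel, with CNG-only parental cells as counterscreen, were preloaded 60 min at room temperature with membrane potential dye containing 100 uM RO 20-1724. Compound exposure was 30 min, and depolarization was read as fluorescence at 590 nm.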
HEK293 cAMP cs – counter-screen for TSHR agonists: cAMP increase in parental HEK293 | parental HEK293 CNG cAMP sensor, membrane potential fluorescence | Potency, µM (highest dose often 57.1 µM), for inactives: top-dose activation, hits mostly activators | hit rate 2.5% among 73,000; further: % of control where 0% means no effect; nearly all actives have a fitted effect of over 55% in size
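Counterscreen for endogenous-receptor signalling: CNG-channel HEK 293 cells report cAMP rise by membrane depolarization. After 60 min dye equilibration with 100 uM RO 20-1724, compounds incubated 30 min before bottom-read fluorescence at 590 nm.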
IkB signaling – IkB pathway inhibition in ABC-DLBCL cells | hit rate 0.04% among 110,000 | Potency, µM (titrated, usually from 57.1 µM), inactives show top-dose IkBa stabilization activation | ABC-DLBCL IkBa-CBG/CBR dual luciferase ratio, 4 h; response scale: scaled: untreated 0%, proteasome inhibitor 100%; active means well fitted curve in the direction sought with a large enough effect in the signal ratio, not every such curve was filed as active; inconclusive means small, poorly fitted or top-dose-only effect, or a change in a side signal; the % refers to the signal ratio;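 further: the direction sought is a rising ratio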
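Curves were fitted separately to fusion (green), unfused (red) and ratio luminescence, then classed by r2, magnitude and activity. Cells: OCI-Ly3, 4 h compound plus doxycycline at 37C; 10 uM MG-132 defined full response.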
ERK AVP inh – blocks ERK signaling stimulated by vasopressin | HEK293-V1b, vasopressin-stimulated pERK AlphaScreen | Potency, µM (doses to about 57.5 µM), for the others: top-dose activity, negative = inhibition, actives largely listed as inhibitors | hit rate 0.99% among 72,000 | AID 995; further: on the % scale 0 is the no-effect control and ±100 the full control effect; nearly all actives have a fitted effect of over 55% in size
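HEK293 cells stably expressing V1b receptor, preincubated 30 min at 37 °C with compound, then stimulated 5 min with 25 nM vasopressin. Phospho-ERK by AlphaScreen SureFire after 5 h RT; normalized to DMSO and vasopressin; AC50 by Hill fit.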
CRE-bla Fsk – alters forskolin-stimulated CRE reporter signaling in CHO cells; hit rate 2.5% among 71,000; Potency, µM (doses to about 38.2 µM), without a hit: top-dose activity change, negative = inhibition, hits mostly activators; CHO CRE-bla reporter (cAMP response element driving beta-lactamase), forskolin EC10, beta-lactamase ratio; active means well fitted activation curve with a large enough effect in the signal ratio, with a control signal flat, not every such curve was filed as active; inconclusive means small, poorly fitted or top-dose-only effect, or effect the other way, or a change in a side signal; the % refers to the signal ratio; further: % of control where 0% means no effect
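The 460nm/530nm emission ratio after CCF4 loading defined %Activity, from which AC50 values were obtained. CRE-bla CHO cells received compound dilution series together with an EC10 level of NKH 477 for 3 hours at 37 degrees Celsius.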
* = called active by the depositor; [ ] = another dose, or the depositor's remark. Unless noted, the call rests on the fitted dose curve; in most records, active means well fitted curve in the direction sought with a large enough effect; inconclusive means small, poorly fitted or top-dose-only effect, or another doubt; inactive means no such curve, though single readings can be large; an effect the other way counts as inactive or inconclusive. Potency means the concentration at half of the fitted maximal effect.

Screening CCOC(=O)C1=C(CS(=O)(=O)c2ccc(F)c(C)c2)NC(=O)NC1c1ccc(O)c(O)c1 (stereo unspecified) returned TSHR agonist inconclusive, HEK293 cAMP cs inconclusive, IkB signaling -1.0%, ERK AVP inh 25.1µM* and CRE-bla Fsk -11.7%.
Screening CCn1c(SCC(=O)c2cc(OC)ccc2OC)nnc1C(C)C returned TSHR agonist 3.1%, HEK293 cAMP cs 17.7%, IkB signaling inconclusive, ERK AVP inh -9.6% and CRE-bla Fsk 3.7%.
For CCN1CCCC1CNC(=O)c1cc2c(C)nc3ccccc3c2o1 (stereo unspecified) the results were TSHR agonist -0.9%, HEK293 cAMP cs 9.1%, IkB signaling 1.1%, ERK AVP inh -10.1% and CRE-bla Fsk 1.3%.
Cc1ccc(-c2nnn(CC(=O)N(Cc3cccs3)C(C(=O)NC(C)(C)C)c3ccco3)n2)o1 (stereo unspecified) was read as TSHR agonist inconclusive, HEK293 cAMP cs 1µM*, IkB signaling 3.0%, ERK AVP inh -24.1% and CRE-bla Fsk inconclusive.
CCOC(=O)C1=C(N)OC2=C(C(=O)CC(C)(C)C2)C1c1ccoc1 (stereo unspecified) was read as TSHR agonist inconclusive, HEK293 cAMP cs 12.6µM*, IkB signaling 2.2%, ERK AVP inh 19.7% and CRE-bla Fsk 4.0%.
For Cc1c(C(=O)OCc2ccccc2)[nH]c2c1C(=O)CC(c1ccco1)C2 (stereo unspecified) the results were HEK293 cAMP cs 10.4%, IkB signaling inconclusive, ERK AVP inh -7.3% and CRE-bla Fsk 0.794µM*.
`COc1ccc(C(c2nnnn2C2CCCC2)N2CCC(C)CC2)c(OC)c1` (stereo unspecified) gave TSHR agonist inconclusive, HEK293 cAMP cs 15.8µM*, IkB signaling inconclusive, ERK AVP inh 8.8% and CRE-bla Fsk -7.1%.
Screening Cn1nc(C(=O)Nc2ccc(F)c(Cl)c2)c2c1-c1ccccc1S(=O)(=O)C2 returned IkB signaling -0.1%.
`Cc1c(C(=O)NCC2CCCO2)sc2nc(-c3ccc(F)cc3)cn12` (stereo unspecified) gave TSHR agonist inconclusive, HEK293 cAMP cs inconclusive, IkB signaling 3.1% and CRE-bla Fsk 12.6µM*.
COc1cc(S(=O)(=O)N2CCCCCC2)c(OC)cc1Br was read as TSHR agonist inconclusive, HEK293 cAMP cs 15.8µM*, IkB signaling -0.4%, ERK AVP inh 12.9% and CRE-bla Fsk -6.4%.
COc1cccc(-c2nn(C)c3sc(C(=O)NCc4ccccn4)cc23)c1 was read as TSHR agonist 1.2%, HEK293 cAMP cs -3.7%, IkB signaling inconclusive, ERK AVP inh -0.4% and CRE-bla Fsk 7.94µM*.
For COc1ccc(CCNC(=O)c2ccc3nc(-c4ccco4)c(-c4ccco4)nc3c2)cc1OC the results were TSHR agonist -0.4%[11.4 µM], HEK293 cAMP cs 18.3%, IkB signaling inconclusive, ERK AVP inh 20µM* and CRE-bla Fsk inconclusive.
Screening CCNc1ncc2ncc(=O)n(Cc3cccs3)c2n1 returned TSHR agonist inconclusive, HEK293 cAMP cs inconclusive, IkB signaling 0.4%[11.4 µM], ERK AVP inh -29.6% and CRE-bla Fsk inconclusive.
`COc1ccc(C(c2nnnn2Cc2cccs2)N2CCN(c3ccccc3F)CC2)cc1` (stereo unspecified) gave TSHR agonist inconclusive, HEK293 cAMP cs 20µM*, IkB signaling 1.7%, ERK AVP inh -15.3% and CRE-bla Fsk inconclusive.
`COc1cc2c(cc1OC)C(C(=O)NC1CC1)C1c3ccccc3CCN1C2=O` (stereo unspecified) gave TSHR agonist 2.1%, HEK293 cAMP cs 11.1%, IkB signaling -1.2%, ERK AVP inh -1.6% and CRE-bla Fsk 26.4%.
For Cc1nnc2sc(-c3csc4c3CCCC4)nn12 the results were HEK293 cAMP cs 27.9%, IkB signaling 3.2%, ERK AVP inh -18.1% and CRE-bla Fsk 10µM*.
For CCc1nc2ccc(C(=O)NCCc3ccc(OC)c(OC)c3)cc2nc1CC the results were IkB signaling 1.2%.
For CCCn1c(C)nc2c(N(CCN(C)C)Cc3ccccc3)nc(C)nc21 the results were TSHR agonist inconclusive, HEK293 cAMP cs inconclusive, ERK AVP inh inconclusive and CRE-bla Fsk 12.6µM*.
CCN(C(=O)c1c(-c2ccccc2)noc1C)c1ccccc1 was read as TSHR agonist 10µM*, HEK293 cAMP cs 7.8%, IkB signaling 2.5%, ERK AVP inh -9.4% and CRE-bla Fsk inconclusive.
For Cc1cccc(CNc2nc(-c3ccc(C(=O)N(C)C)cc3)nc3ccccc23)c1 the results were TSHR agonist inconclusive, HEK293 cAMP cs inconclusive, IkB signaling 0.6%[11.4 µM], ERK AVP inh -15.4% and CRE-bla Fsk 0.794µM*.
Screening CCOC(=O)C1CCN(CC(=O)Nc2c(C(=O)OC)[nH]c3ccc(Cl)cc23)CC1 returned TSHR agonist inconclusive, HEK293 cAMP cs inconclusive, IkB signaling inconclusive, ERK AVP inh 25.1µM* and CRE-bla Fsk inconclusive.
Screening O[C@H](COc1ccccc1)CN1CCCCC1 returned TSHR agonist inconclusive, HEK293 cAMP cs inconclusive, IkB signaling -1.2%[11.4 µM], ERK AVP inh -0.3%[11.5 µM] and CRE-bla Fsk 10.2%[7.6 µM].
O=C(CN1CCCN(Cc2ccc(F)cc2Cl)C1=O)NCc1ccccc1 was read as TSHR agonist 25.1µM*, HEK293 cAMP cs 8.9%, IkB signaling 1.1%, ERK AVP inh 14.0% and CRE-bla Fsk -12.8%.
Cn1cc(C(=O)c2ccc(Cl)cc2)cc1-c1nc2ccccc2n1C was read as TSHR agonist inconclusive, HEK293 cAMP cs 31.6µM*, IkB signaling inconclusive, ERK AVP inh 31.6µM* and CRE-bla Fsk inconclusive.
Screening CCc1c(C)sc(NC(=O)c2ccco2)c1C(=O)N1CCCCC1 returned TSHR agonist 9.6%, HEK293 cAMP cs 6.2%, IkB signaling -3.4%, ERK AVP inh -12.5% and CRE-bla Fsk inconclusive.
Screening CN(C)CCN(C)C(=O)c1ccc(-n2c(=O)c(=O)[nH]c3ccccc32)cc1 returned TSHR agonist 4.2% and HEK293 cAMP cs -5.7%.
O=C(CSc1nnnn1C1CCCC1)N1CCCc2ccccc21 was read as TSHR agonist inconclusive, HEK293 cAMP cs inconclusive, IkB signaling -0.6%, ERK AVP inh -2.5% and CRE-bla Fsk 2.0%.
Cc1nc2ccccc2c2oc(C(=O)NCC3COc4ccccc4O3)cc12 (stereo unspecified) was read as TSHR agonist inconclusive, HEK293 cAMP cs 25.1µM*, IkB signaling inconclusive, ERK AVP inh 10µM* and CRE-bla Fsk inconclusive.
Screening COc1cccc(-c2cncnc2NCCc2cnc[nH]2)c1 returned TSHR agonist 0.2%, HEK293 cAMP cs 5.0%, IkB signaling -1.4%[11.4 µM], ERK AVP inh 0.3% and CRE-bla Fsk -25.1%.
For Cc1c(C(=O)OCCOC(C)C)[nH]c2c1C(=O)CC(c1ccco1)C2 (stereo unspecified) the results were TSHR agonist 9.6%, HEK293 cAMP cs 10.5%, IkB signaling inconclusive, ERK AVP inh inconclusive and CRE-bla Fsk 0.501µM*.
